In the library only some 1.4% were active in any assay of this set; here they are far more common.
LANA-H2B inh = blockers of LANA interaction with H2A/H2B – biochemical, FP readout, HTS, primary screen; 320,000 tested, 0.6% active; AID 2629, 2010; inhibition, % (no concentration beside the values); cell-free LANA-H2A/H2B peptide, fluorescence polarization; Protein LANA1 (Human herpesvirus 8 type P (isolate GK18)), Q9QR71; in the data active means inhibition mostly above about 10%, no sharp cut-off; inactive means mostly below about 6.7%
Target sequence (Q9QR71 whole entry, looked up): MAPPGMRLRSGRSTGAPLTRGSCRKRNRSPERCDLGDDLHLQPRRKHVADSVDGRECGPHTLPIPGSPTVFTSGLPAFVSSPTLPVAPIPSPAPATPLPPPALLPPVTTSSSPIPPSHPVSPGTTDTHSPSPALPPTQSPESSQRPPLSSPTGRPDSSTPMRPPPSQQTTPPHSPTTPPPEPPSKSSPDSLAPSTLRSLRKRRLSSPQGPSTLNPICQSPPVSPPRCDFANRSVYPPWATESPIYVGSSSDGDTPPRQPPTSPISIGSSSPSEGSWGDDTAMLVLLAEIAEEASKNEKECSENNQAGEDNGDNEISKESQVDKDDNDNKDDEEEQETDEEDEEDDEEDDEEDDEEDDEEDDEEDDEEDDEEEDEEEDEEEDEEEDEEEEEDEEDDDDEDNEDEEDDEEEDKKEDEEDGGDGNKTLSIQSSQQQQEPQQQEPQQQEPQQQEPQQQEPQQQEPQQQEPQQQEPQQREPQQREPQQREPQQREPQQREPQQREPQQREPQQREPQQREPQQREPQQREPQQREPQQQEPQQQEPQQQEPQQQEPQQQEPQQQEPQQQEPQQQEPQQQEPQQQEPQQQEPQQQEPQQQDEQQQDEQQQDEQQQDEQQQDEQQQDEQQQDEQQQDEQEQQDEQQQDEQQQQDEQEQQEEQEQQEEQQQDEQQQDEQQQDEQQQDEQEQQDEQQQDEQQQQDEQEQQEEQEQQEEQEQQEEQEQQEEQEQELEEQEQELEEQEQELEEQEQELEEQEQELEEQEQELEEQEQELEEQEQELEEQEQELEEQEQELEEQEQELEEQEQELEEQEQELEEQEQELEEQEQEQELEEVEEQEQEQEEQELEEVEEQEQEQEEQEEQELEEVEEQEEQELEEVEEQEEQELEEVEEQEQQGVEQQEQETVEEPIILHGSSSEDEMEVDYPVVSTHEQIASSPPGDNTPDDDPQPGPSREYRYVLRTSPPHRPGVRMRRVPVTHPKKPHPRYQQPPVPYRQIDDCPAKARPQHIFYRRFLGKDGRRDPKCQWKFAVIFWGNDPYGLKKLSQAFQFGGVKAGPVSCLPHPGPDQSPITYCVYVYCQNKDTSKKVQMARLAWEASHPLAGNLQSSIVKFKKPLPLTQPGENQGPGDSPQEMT
A3G deaminase = APOBEC3G DNA deaminase inhibitors, primary screen, biochemical, fluorescence, single-stranded DNA substrate, uHTS; 330,000 tested, 0.28% active; AID 493012, 2011; DNA dC->dU-editing enzyme APOBEC-3G (Homo sapiens), Q9HC16; inhibition, % at 20 µM; recombinant A3G, ssDNA deamination FAM/TAMRA fluorescence;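 active means inhibition of at least 40% at 20 µM, with no more than 30% in the related APOBEC3A deaminase screen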;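 further: plate controls were DMSO wells with A3G for no effect and wells lacking A3G enzyme for full effect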
A3A deaminase = APOBEC3A ssDNA deaminase inhibitors, primary screen, selectivity assay for APOBEC3G inhibitor project, biochemical, FAM/TAMRA oligo cleavage fluorescence | recombinant A3A, FAM/TAMRA ssDNA deamination fluorescence | 330,000 tested, 0.41% active | DNA dC->dU-editing enzyme APOBEC-3A (Homo sapiens), P31941 | inhibition, % at 20 µM;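 active means at least 40% inhibition at 20 µM here, with at most 30% in a related deaminase screen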;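 further: plate controls were A3A with DMSO for no effect and wells lacking A3A enzyme for full effect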
HDAC3 inh = HDAC3 deacetylase inhibitors, primary screen, biochemical, fluorescence, cell-free homogeneous | Histone deacetylase 3 (Homo sapiens), O15379 | inhibition, % at 8.3 µM | recombinant HDAC3, fluorogenic peptide/trypsin coupled | AID 2718, 2010 | 320,000 tested, 0.15% active; in the data active means inhibition above about 26%, passing the limit was not always enough; inconclusive means no clear call, values can overlap the other calls
A3A conf = APOBEC3A deaminase inhibitors, retest, confirmation, selectivity assay for APOBEC3G inhibitor project, biochemical, single concentration, fluorescence readout. shares compounds with A3A deaminase. 1,400 tested, 63% active. recombinant A3A, ssDNA deaminase UDG fluorescence assay. inhibition, % at 20 µM. AID 493151, 2011;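 active means inhibition reaching a set limit, 80% of the first screen's cutoff, at 20 µM in any replicate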;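 further: plate controls were DMSO wells with A3A for no effect and wells lacking A3A enzyme for full effect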
UDG A3A counter = E. coli UDG inhibitors, confirmation, counter-screen for APOBEC3A inhibitor project, biochemical, single concentration, fluorescence, FAM/TAMRA oligo. shares compounds with A3A deaminase. UDG counterscreen, FAM/TAMRA uracil oligo fluorescence. inhibition, % at 20 µM. 1,000 tested, under 10 active. AID 504714, 2011; call rule not given here
* = called active by the depositor; ? = inconclusive; nt = no result given.

SMILES | LANA-H2B inh | A3G deaminase | A3A deaminase | HDAC3 inh | A3A conf | others
CC(C)C(NC(=O)c1ccc2c(c1)OCO2)C(=O)N/N=C\c1ccco1 (stereo not given) | 6 | 14 | 48* | 5 | 52* | UDG A3A counter=-2
CN(C)c1ccc(NC(=O)C(=O)C2C(=O)Nc3ccccc32)cc1 (stereo not given) | 7 | -1 | 0 | -3 | nt
O=C(CN1C(=O)S/C(=C\c2ccc(-c3cc(C(=O)O)ccc3Cl)o2)C1=O)Nc1ccc2c(c1)OCO2 | 4 | -3 | 50* | -1 | 3 | UDG A3A counter=4
O=C(O)C1CCCN(C(=O)c2cccc3ccccc23)C1 (stereo not given) | -4 | -6 | -2 | 5 | nt
CC(=O)Nc1ccc(-c2ccccc2)s1 | -5 | 17 | 45* | 9 | 45* | UDG A3A counter=0
O=C(COC(=O)c1cc(=O)[nH]c2ccccc12)NCc1ccccc1 | -1 | -8 | 3 | -2 | nt
COCc1cc(C)nc(Sc2nc3c(c(=O)n(C)c(=O)n3C)n2C)c1C#N | nt | 13 | 50* | nt | 44* | UDG A3A counter=-3
O=Cc1cn(-c2ccccc2)nc1-c1cc2c(ccc3ccccc32)oc1=O | -1 | -8 | 77* | 1 | -5 | UDG A3A counter=6
O=C(NNC(=S)Nc1ccccc1Cl)c1ccccc1Br | -1 | -2 | -2 | 6 | nt
Cc1cc2c(ncn2Cc2ccccc2)c([N+](=O)[O-])c1C | 5 | -6 | -1 | -4 | nt
CCOc1ccc(NC(C(=O)Nc2cccc(C(C)=O)c2)c2ccccc2)cc1 (stereo not given) | nt | -3 | 43* | nt | -11 | UDG A3A counter=-3
CCn1c(-c2ccccc2Cl)nn(CC(=O)Nc2ccccc2C)c1=S | 0 | 13 | 66* | 4 | 24
CC(C)(C)N(Cc1ccccc1)C(=O)CN1C(=O)c2ccccc2S1(=O)=O | 3 | 1 | 45* | 4 | 38* | UDG A3A counter=2
OC[C@@H]1CCCN1Cc1cn(-c2ccccc2)nc1-c1ccc2c(c1)OCO2 | 1 | -2 | 4 | -14 | nt
O=C(CSc1ccccc1)Nc1ccc(N2CCOCC2)cc1 | 0 | -3 | 3 | 0 | nt
Cc1ccc2c(=O)n3c(nc2c1)C(Cc1ccc(O)cc1)NC(=O)c1ccc(Cl)cc1-3 (stereo not given) | -1 | -3 | -1 | 6 | nt
Cn1c(=O)c2c(ncn2CC(=O)Nc2nnc(Cc3ccccc3)s2)n(C)c1=O | -3 | -8 | -4 | -8 | nt
O=C(NCC1CCCO1)C(=O)N/N=C/c1cccc(Cl)c1 (stereo not given) | -2 | -5 | -5 | 4 | nt
COc1ccc(NS(=O)(=O)c2ccc(N3CCCCC3)c(N)c2)cc1 | 1 | -1 | 2 | -3 | nt
CCN1CCN(S(=O)(=O)c2ccc(Cl)c(C(=O)Nc3cc(Cl)ccc3N3CCOCC3)c2)CC1 | 0 | 28 | 54* | ? | 58* | UDG A3A counter=0
CSc1cccc(NC(=O)C2CC(=O)N(Cc3ccccc3)C2)c1 (stereo not given) | 5 | 28 | 52* | 1 | -1
Cc1nc2ccc(NC(=O)C3COc4ccccc4O3)cc2s1 (stereo not given) | -3 | 16 | 49* | 1 | 60* | UDG A3A counter=2
CC(=O)Nc1ccc(NC(=O)C2CC(=O)N(Cc3ccco3)C2)cc1 (stereo not given) | nt | -1 | 47* | nt | 22 | UDG A3A counter=3
CCOC(=O)N1CCC(=NNC(=O)c2cc3ccccc3cc2O)CC1 | nt | -6 | 1 | nt | nt
O=C(NCc1ccccc1F)c1cc(=O)[nH]c2ccccc12 | -1 | -3 | 2 | -1 | nt
SMILES | LANA-H2B inh | A3G deaminase | A3A deaminase | HDAC3 inh | A3A conf | others
C=CCSc1nc2sc(C)c(C)c2c(=O)n1CC=C | -1 | -1 | 1 | 4 | nt
CC1(C)CC(N2CCN(c3ccccc3)CC2)=CC(=[N+]2CCCC2)C1 | 2 | 18 | 44* | 9 | 66* | UDG A3A counter=-5
CC1(C)CN(c2cccc(-c3ccnc4ncnn34)c2)C1=O | 1 | -8 | 54* | 1 | -8 | UDG A3A counter=-2
CCN(CC)CCN(C(=O)c1ccc(C(=O)c2ccccc2)cc1)c1nc2ccc(OC)cc2s1 | -2 | 5 | 1 | nt | nt
CC(=O)NNS(=O)(=O)c1ccccc1[N+](=O)[O-] | 4 | -2 | 47* | -1 | 1 | UDG A3A counter=-3
O=C1CSC(=Nc2cccc([N+](=O)[O-])c2)N1 | -1 | -3 | 0 | 6 | nt
COc1ccccc1CC(=O)NCC(c1ccco1)N1CCCCC1 (stereo not given) | -6 | 0 | 2 | 0 | nt
Cc1ccc(NC(=O)c2c(-c3ccccc3Cl)noc2C)nc1 | -5 | -4 | -4 | 4 | nt
CCCC(=O)Nc1ccc2nc(SCC(=O)Nc3ccc(N4CCOCC4)c(Cl)c3)sc2c1 | -3 | 12 | 63* | 11 | 46* | UDG A3A counter=-3
OC(C#CCCN1CCCCC1)(c1ccccc1)c1ccccc1 | -3 | -3 | -3 | -2 | nt
C/C(=N\NC(=O)CN1CCCCC1)c1cccc([N+](=O)[O-])c1 | 1 | -5 | 1 | -6 | nt
O=C(O)CN1C(=O)C2C3C=CC(C3)C2C1=O (stereo not given) | -1 | -6 | -2 | 1 | nt
COC(=O)\C(C(C)=O)=C(/C=C/C=C/N(C)C)N(C)C | -1 | 14 | 47* | 11 | 35*
N#CC1(NC(=O)COc2ccc(S(=O)(=O)N3CCCC3)cc2[N+](=O)[O-])CCCCC1 | 0 | 5 | 51* | 1 | -1
CN1CCN(c2nc(-c3ccccc3)c3cc(Cl)ccc3n2)CC1 | 5 | 1 | 8 | -2 | nt
CCCC(=O)Nc1ccc(NC(=O)c2ccccc2OC)cn1 | -1 | -3 | -1 | 7 | nt
COC(=O)C(CCSC)NS(=O)(=O)c1ccc(Cl)cc1 (stereo not given) | -2 | -2 | 1 | -2 | nt
COc1ccc(CC(=O)N/N=C/c2ccc(-c3cccc(C(=O)O)c3)o2)cc1OC | 8.8* | 6 | 42* | 4 | 25
COc1ccc(CCNC(=O)C(C)Sc2ccc(C)cc2)cc1OC (stereo not given) | 6 | -7 | 86* | -3 | -7 | UDG A3A counter=-3
CCc1nnc(N/N=C/c2cc(Br)c(O)cc2O)n1N | -10 | 1 | -2 | 6 | nt
CCc1ccc(CN(Cc2cccnc2)C(=O)/C=C/c2ccc(OC)cc2)cc1 | 0 | -1 | 14 | 15 | nt

High-throughput results: PubChem, several laboratories
